Among the data in publication PMC12864922, “TDP-43 directly inhibits mRNA accumulation in neurites through modulation of mRNA stability” are binding signal values, retold here.

Over roughly 9,900 sequences, “r (bound/input frequency ratio)” has its median near 0.7; the highest 2% begin near 6.5. The entries come from a sample that favours the highest values as a whole.

To fix the notation:
B1: ENSMUSG00000061578.627|Ksr2 (ssRNA)
RNA: GGGAGUUCUACAGUCCGACGAUCGCUUCGAUAUCCGCAUGCUAAGGGAGCAACCUAUAGGAAAUGCAAAGGCUUAGAGGGGACGGACAGCUCCCUGACCCUGGAUGGCCAGGAAUGGUGCUAGCUAGGGUGUGAGCCAAGCCCUUGAGGCUACUGUGAGUUAUGAGAUGUGUCCAACCCUCAGCCCACAGACUGCAUAUGCCCCAGGACAGCUGUGAAGGUGACCCAAUACAAAAUCGUAAACUAACUUAAAACCAUUAAGGGUUUUUGUUUUGUUGUUGUUUGCUGGCUUUUUGUUUUUUGGCUCUUGCGGUCGCACUAGUGUGGAAUUCUCGGGUGUCAAGG
B2: ENSMUSG00000042529.54|Kcnj12|94:101;234:238 (ssRNA)
RNA: GGGAGUUCUACAGUCCGACGAUCGCUUCGAUAUCCGCAUGCUAGCAAGGAGGUGACUUCUUGGGGUAGGGUUGCUCAGGAGUUAGGGACUCUGCUGGAGGCCUUAGGUGCAGGUCCCAGCCCCGGUGGGAGGAGGCACACAUACUACACUUCAUUGGUUUUUAACUUGGGCAAGACUGUUUACAAACAAAAACAAACAAACAAACAAUCAAAAAAAAAACCCACCCCACAAAACACAAGAAAACAUUAACAGGUGGUUCAAUUUUUAAAAUUCCUGCACACGGGACAGUUGGAAUUCUACUCACUCUUGCGGUCGCACUAGUGUGGAAUUCUCGGGUGUCAAGG
B3: ENSMUSG00000042529.244|Kcnj12|181:185 (ssRNA)
RNA: GGGAGUUCUACAGUCCGACGAUCGCUUCGAUAUCCGCAUGCUAAGAUAGGCUGGCUCCCAGGCACCUUGCUUCAGAUUCCAUGCUAAUUUCUAAUCUAGGAGAUUCCCCUAGGACCCGCUGCAGAGGCAUGGGCUCCUCUGUGGUCCUGGCCAGACCUCUGCCCCCAAAUCUCACUGACUGUUCUAGCCUUGGCCUUGGGGCCUAAGGGUGCAUUCAGCCUGGCACACCUUACCUGCCACUCACCUCUCUAUCUAGUUGUCGAGUCUAGGGAAGGGCAGAGGGUGGGUCCUGGCCACUGGGUGCUCUUGCGGUCGCACUAGUGUGGAAUUCUCGGGUGUCAAGG
B4: ENSMUSG00000031028.132|Tub|108:112;184:189 (ssRNA)
RNA: GGGAGUUCUACAGUCCGACGAUCGCUUCGAUAUCCGCAUGCUAGGGGAUGAUAGGAGUCAUCCAGUAGACUCCCUACAUCAGGGCUCUCAGCAGCCCCAGCACAACACCUAUGACACACACACAGGAUCUAGGUCACCAUUCAAGUAAUGCAUACCUUCAGGAAGAAUGUCCUCUCUGGGAAGACUCAGCUCCCAUUAUUGCCAGCAUGCCAUGAUCAGUGAGGGCACACACCCAUGCUUAGGGGGAUGGCGCAGGGUGAGGGGAGCAGAGGAUAUUUUAGGGCCACAAGAGCUCAGAGGUAGCUCUUGCGGUCGCACUAGUGUGGAAUUCUCGGGUGUCAAGG
B5: ENSMUSG00000032194.60|Kank2 (ssRNA)
RNA: GGGAGUUCUACAGUCCGACGAUCGCUUCGAUAUCCGCAUGCUAAGGGGGGGCAAGAAGAGAAAAUACUGUAUUCUUGAGUCAUUGUUAGGGGAUGGGAGGGGUCAGAAUUCAGUUGCUAAAUUUGAAUGUCACUGGAAUGUUACAGUGUCUAUUGUCUCCUCAUCUUUACAGCAGGUCUCCACAAAGCCUGCUCACCACCCUUUGUCACCUCAUUUCAUUGUCUAGUGUACAAUAGGGUCUUGUCCACUGCCCUCCACCUCCAGACUGUGUCUUCAGGGCCUGGGGUGUCUCUUGUGAUUGCUCUCUUGCGGUCGCACUAGUGUGGAAUUCUCGGGUGUCAAGG
B6: ENSMUSG00000061578.444|Ksr2 (ssRNA)
RNA: GGGAGUUCUACAGUCCGACGAUCGCUUCGAUAUCCGCAUGCUAAAUCCUUCAAGACAGAAGUUUCAGAGGGGAUAGUUCCUUCUAACCUUGUACUGGGACAUCAUCUAUGUCCCCAUCCCCAGAGCUGAAUUAGAGACACCAAGUAGCCUCUUGGGUUGUUUUGUGGGGUGUUCCCCUUGCUGGUCAAAGGAGUGGAAAGCCACCUUGCUGUAAAUGCUCUUGUUUUCUGUAGCAAUCUUGAACUCUUUUUUUUUUUUGUUCGUUUGUUUGUUUGUUUGUUUGUUUGUUUUUUCAAGACAGGGCUCUUGCGGUCGCACUAGUGUGGAAUUCUCGGGUGUCAAGG
B7: ENSMUSG00000058297.11|Spock2 (ssRNA)
RNA: GGGAGUUCUACAGUCCGACGAUCGCUUCGAUAUCCGCAUGCUAUGAGGCGGGUGAGGCAGAUGAUGGAGGCUACAUCUGGUAGAUAGCCCUCGACGGCCUCGGCAGGCCAGGGUGCCGACGGCCAGAAAGACAGGCCAGAAGAGACCUGGACAACAGCAGGCAACUUAGCAAAUGGAUCCGGAAGUCAGUGCGGAGGACCCUGGCUCCAGUGGGGGAGGACUGGGGAGUGUGGCUUGUGUGUAUGUGUGAUAUGAGAUGUGUGUGUAUGAUGUGAGAUGUGAGUGUGUGAUGUGAGAUGUGUGCUCUUGCGGUCGCACUAGUGUGGAAUUCUCGGGUGUCAAGG
B8: ENSMUSG00000058297.11|Spock2|185:189;193:206;215:226;240:246;255:260 (ssRNA)
RNA: GGGAGUUCUACAGUCCGACGAUCGCUUCGAUAUCCGCAUGCUAUGAGGCGGGUGAGGCAGAUGAUGGAGGCUACAUCUGGUAGAUAGCCCUCGACGGCCUCGGCAGGCCAGGGUGCCGACGGCCAGAAAGACAGGCCAGAAGAGACCUGGACAACAGCAGGCAACUUAGCAAAUGGAUCCGGAAGUCAGUGCGGAGGACCCUGGCUCCAGUGGGGGAGGACUGGGGACACACGCUACACACAUACACACAUAUGAGAACACACACAUACAUGUGAGAUGUGACACACACAUGUGAGAACACACCUCUUGCGGUCGCACUAGUGUGGAAUUCUCGGGUGUCAAGG

The target in this test is TDP-43 (Homo sapiens, UniProt Q13148 1-414). In words: RNA Bind-n-Seq with designed 260-mer pool; 25 mM Tris-HCl, 150 mM KCl, 3 mM MgCl2, BSA (printed 500 mg/mL), 20 units/mL SUPERase IN; pH not stated; 500 nM RNA pool, 1 h, 4 C; TDP-43 5, 50, 500 nM; high values mean tight binding. The note with it: protein: recombinant; tags: SBP (GST cleaved off with PreScission; pGEX-GST-SBP). In a few lines: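 Binding (R) is the ratio of each oligo's mapped-read-normalized abundance in the bound fraction to its abundance in the input. To obtain it, SBP-tagged recombinant TDP-43 (5, 50 or 500 nM) on streptavidin beads was incubated with 500 nM of an in vitro-transcribed 260-nt 3′ UTR oligo pool for 1 h at 4 °C in 25 mM Tris-HCl, 150 mM KCl, 3 mM MgCl2, BSA and SUPERase IN. The RNA retained after washing was released with biotin, then reverse transcribed, amplified by PCR and sequenced.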
Chain of TDP-43 (Q13148 whole entry): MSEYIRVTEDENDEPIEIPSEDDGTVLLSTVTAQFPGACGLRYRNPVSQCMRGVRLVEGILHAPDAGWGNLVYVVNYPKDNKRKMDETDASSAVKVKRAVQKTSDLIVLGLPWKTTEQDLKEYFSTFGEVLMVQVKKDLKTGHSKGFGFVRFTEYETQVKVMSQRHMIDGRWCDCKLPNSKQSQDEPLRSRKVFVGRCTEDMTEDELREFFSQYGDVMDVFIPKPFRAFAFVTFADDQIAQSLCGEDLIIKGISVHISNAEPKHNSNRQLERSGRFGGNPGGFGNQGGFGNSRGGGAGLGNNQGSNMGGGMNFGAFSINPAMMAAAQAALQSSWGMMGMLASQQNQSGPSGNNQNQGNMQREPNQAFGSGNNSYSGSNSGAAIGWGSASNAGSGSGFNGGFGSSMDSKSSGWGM
For the molecule B1, the binding signal was 0.542 R (bound/input frequency ratio). As to B2, the binding signal was 0.46 R (bound/input frequency ratio).

Consider B3, for which the binding signal is 1.24 R (bound/input frequency ratio). Then B4, with 0.891 R (bound/input frequency ratio); and B5, with 2.47 R (bound/input frequency ratio); and B6, with 2.36 R (bound/input frequency ratio). With B7 the figure was 8.12 R (bound/input frequency ratio). In the case of B8, the binding signal was 2.53 R (bound/input frequency ratio).
